# Experiment: A549 cell viability effects, profiling panel, calcein-AM fluorescence, 48 h, basal (AID 1162)
# Conditions: higher = more signal
# Further: test concentration not given here.
row,SMILES,z-score
1,O=C(CS)NCCCCCCNC(=O)[C@@H]1C[C@@H]2C(=O)N[C@@H](Cc3ccccc3)C(=O)N2[C@@H]1c1cccc(OCCO)c1,-0.55
2,CC(C)C(O)C1C=CC2C(=O)N(c3ccccc3)C(=O)C2N1Nc1ccc([N+](=O)[O-])cc1 (stereo not given),-0.821
3,CC(C)N1C(=O)[C@@]2(Cc3ccccc31)c1ccccc1C(=O)N(Cc1ccccc1Cl)[C@H]2c1ccc(CO)cc1,1.02
4,C=CCC(OC(C)=O)[C@@H]1[C@@H](N(Cc2cc3ccccc3o2)C(=O)c2cccc3ccccc23)c2cc(OCCCO)ccc2N1C(=O)c1ccc(-c2ccccc2)cc1 (stereo not given in full),0.067
5,C=CCC(OC(C)=O)[C@@H]1[C@@H](N(Cc2ccc(-c3ccccc3)cc2)C(=O)Cc2ccc(OC)cc2)c2cc(OCCCO)ccc2N1C(=O)Cc1ccc2ccccc2c1 (stereo not given in full),0.247
6,Cc1ccc(S[C@]2(C(=O)O)CC(=O)N(C(C)C)[C@@H]2c2ccc(CO)cc2I)cc1,2.14
7,O=C1O[C@@H](c2ccccc2)[C@@H](c2ccccc2)N2[C@@H](c3ccccc3OCCO)[C@]3(C(=O)Nc4ccc(C#CC5=CCCCC5)cc43)[C@@H](C(=O)N3CCCCCCC3)[C@H]12,-1.66
8,O=C1OCCC/C=C\[C@H]2OC34C=CCN(Cc5ccccc5)C(=O)[C@H]3N(CCCO)C(=O)[C@@H]4C12 (stereo not given in full),-0.0592
9,COC(=O)[C@@]1(Cc2ccc(OC)cc2)[C@H]2c3cc(C(=O)N(C)C)n(Cc4ccc(S(C)(=O)=O)cc4)c3C[C@H]2CN1C(=O)c1ccccc1,2.88
10,CC(C)C[C@@H]1NC(=O)[C@H](C(C)C)NC(=O)[C@@]23C(=O)N[C@@H](Cc4ccccc4)C2[C@H](C)[C@@]2(C)O[C@H]2C3/C=C/CC/C=C/CNC1=O (stereo not given in full),-0.642
11,COCCOC(=O)N1C(=O)[C@@]2(c3ccccc31)[C@H](c1ccc(O)cc1)N1[C@H](c3ccccc3)[C@H](c3ccccc3)OC(=O)[C@H]1[C@@H]2C(=O)Nc1nc2ccccc2s1,0.982
12,CC(C)OC(=O)C=C1C[C@@H](c2ccccn2)O[C@@H](c2ccccn2)O1,-0.564
13,COC(=O)[C@@]1(Cc2ccc(F)cc2)[C@H]2c3cc(C(=O)N(C)C)n(Cc4ccc(Cl)c(C(F)(F)F)c4)c3C[C@H]2CN1C(=O)c1ccccc1,-1.16
14,CC(C)(C)OC(=O)CC[C@]1(C(=O)N2CCOCC2)N=C(c2ccc(OCCCO)cc2)O[C@H]1c1ccccc1N=[N+]=[N-],0.901
15,C=C(C(=O)CC[C@@H](OC(=O)c1cccnc1)c1ccccc1OCCO)C(C)C,-0.125
16,NCCCCCCNC(=O)[C@@H]1C[C@@H]2C(=O)NCC(=O)N2[C@@H]1c1ccc(O)cc1,-1.17
17,CCCCCCc1nc(-c2cc(C)c(OC)c(C)c2)cc2c1[Si](C(C)C)(C(C)C)OC2,-0.194
18,C=CCOC(=O)[C@@H]1[C@H]2C(=O)O[C@H](c3ccccc3)[C@H](c3ccccc3)N2[C@H](c2ccc(OCCOC(=O)[C@H]3C[C@H]4C(=O)N5CCC[C@H]5C(=O)N4[C@H]3c3ccc(O)cc3)cc2)[C@@]12C(=O)Nc1ccc(I)cc12,0.0077
19,O=C(N1CCCCC1)[C@]1(Cc2ccccc2)N=C(c2ccc(OCCCO)cc2)O[C@@H]1c1ccccc1,-1.69
20,CCOC(=O)[C@H]1C/C=C/C[C@H](C(=O)OCC)C(=O)O[C@H]2[C@@H](OC)O[C@H](CO)[C@@H](OC(=O)c3c(OC)cccc3OC)[C@@H]2OC1=O,-4.24
21,C=C(CCCC)/C(=C/C[C@H](OC(=O)c1ccncc1)c1ccccc1OCCO)c1cnc2ccccc2c1,0.0262
22,CCN(CC)c1ccc(N2CC=CC34O[C@@H]5C=CCCOC(=O)C5[C@H]3C(=O)N(CCCCCCO)[C@@H]4C2=O)cc1 (stereo not given in full),0.75
23,COC(=O)[C@@]1(Cc2ccc(OC)cc2)[C@H]2c3cc(C(=O)N4CCCC4)n(CCN4CNCC4=O)c3C[C@H]2CN1C(=O)c1ccccc1,-0.215
24,CCC(CC)C(O)C1C=CC2C(=O)NC(=O)C2N1Nc1ccccn1 (stereo not given),-0.651
25,O=C(CS)NCCCCCCNC(=O)[C@@H]1C[C@@H]2C(=O)NCC(=O)N2[C@@H]1c1cccc(OCCO)c1,0.861

# Experiment: adipocyte viability effects, profiling panel, cell-based, 3T3-L1 adipocytes, calcein-AM fluorescence, 48 h, basal (AID 1163)
# Conditions: 3T3-L1 adipocytes viability, higher = more signal
row,SMILES,z-score
1,COCC(=C=CC[C@@H](O)c1cccc(OCCO)c1)C[C@@H](O)c1ccccn1,-0.0288
2,C[C@@]1([C@@H](NC(=O)c2ccc(-c3ccccc3)cc2)c2ccc(Cl)cc2)C[C@H]1C1CCCCC1,-0.52
3,CCc1cccc(NC(=O)O[C@H]2[C@H](OC(=O)Nc3ccccc3-c3ccccc3)[C@@H](OC(=O)Nc3ccccc3-c3ccccc3)[C@@H](OC)O[C@@H]2CO)c1,0.175
4,C=C[C@H](CO[Si](CC)(CC)CC)N(Cc1ccc(OC(C)=O)c(OC)c1)S(=O)(=O)c1ccc(Br)cc1,0.327
5,C[C@H]1NC(=O)[C@@]23C(=O)N[C@@H](Cc4ccccc4)C2[C@H](C)[C@@]2(C)O[C@H]2C3/C=C/C/C=C\CNC(=O)[C@@H]2CCCN2C1=O (stereo not given in full),0.286
6,CCS[C@H]1[C@@H](C(=O)O)[C@H](c2ccc(C)cc2)N(S(=O)(=O)c2ccc(C)cc2)[C@@H]1CC,-0.507
7,COCCOC(=O)N1C(=O)[C@@]2(c3ccccc31)[C@H](C(=O)N1CCc3cc(OC)c(OC)cc3C1)[C@H]1C(=O)O[C@H](c3ccccc3)[C@H](c3ccccc3)N1[C@@H]2c1ccc(OCCO)cc1,1.48
8,[N-]=[N+]=Nc1ccccc1[C@H]1OC(c2ccc(OCCCO)cc2)=N[C@@]1(CCS(=O)(=O)c1ccccc1)C(=O)NCC(O)CO (stereo not given in full),0.638
9,[N-]=[N+]=NCc1ccccc1[C@@H]1OC(c2ccc(OCCCO)cc2)=N[C@]1(Cc1ccccc1)C(N)=O,1.5
10,C=C(CCCC)C(=O)CC[C@@H](OC(=O)c1ccccc1-c1ccccc1C(=O)O)c1ccc(OCCO)cc1,1.22
11,O=C(CS)NCCCCCCNC(=O)[C@@H]1C[C@@H]2C(=O)N[C@@H](Cc3ccccc3)C(=O)N2[C@@H]1c1cccc(OCCO)c1,0.363
12,CC(C)C(O)C1C=CC2C(=O)N(c3ccccc3)C(=O)C2N1Nc1ccc([N+](=O)[O-])cc1 (stereo not given),-1.18
13,CC(C)N1C(=O)[C@@]2(Cc3ccccc31)c1ccccc1C(=O)N(Cc1ccccc1Cl)[C@H]2c1ccc(CO)cc1,-0.24
14,C=CCC(OC(C)=O)[C@@H]1[C@@H](N(Cc2cc3ccccc3o2)C(=O)c2cccc3ccccc23)c2cc(OCCCO)ccc2N1C(=O)c1ccc(-c2ccccc2)cc1 (stereo not given in full),0.509
15,C=CCC(OC(C)=O)[C@@H]1[C@@H](N(Cc2ccc(-c3ccccc3)cc2)C(=O)Cc2ccc(OC)cc2)c2cc(OCCCO)ccc2N1C(=O)Cc1ccc2ccccc2c1 (stereo not given in full),0.358
16,Cc1ccc(S[C@]2(C(=O)O)CC(=O)N(C(C)C)[C@@H]2c2ccc(CO)cc2I)cc1,0.827
17,O=C1O[C@@H](c2ccccc2)[C@@H](c2ccccc2)N2[C@@H](c3ccccc3OCCO)[C@]3(C(=O)Nc4ccc(C#CC5=CCCCC5)cc43)[C@@H](C(=O)N3CCCCCCC3)[C@H]12,0.25
18,O=C1OCCC/C=C\[C@H]2OC34C=CCN(Cc5ccccc5)C(=O)[C@H]3N(CCCO)C(=O)[C@@H]4C12 (stereo not given in full),-0.0687

row,SMILES,z-score
1,COC(=O)[C@@]1(Cc2ccc(OC)cc2)[C@H]2c3cc(C(=O)N(C)C)n(Cc4ccc(S(C)(=O)=O)cc4)c3C[C@H]2CN1C(=O)c1ccccc1,0.449
2,CC(C)C[C@@H]1NC(=O)[C@H](C(C)C)NC(=O)[C@@]23C(=O)N[C@@H](Cc4ccccc4)C2[C@H](C)[C@@]2(C)O[C@H]2C3/C=C/CC/C=C/CNC1=O (stereo not given in full),1.39
3,COCCOC(=O)N1C(=O)[C@@]2(c3ccccc31)[C@H](c1ccc(O)cc1)N1[C@H](c3ccccc3)[C@H](c3ccccc3)OC(=O)[C@H]1[C@@H]2C(=O)Nc1nc2ccccc2s1,0.267
4,CC(C)OC(=O)C=C1C[C@@H](c2ccccn2)O[C@@H](c2ccccn2)O1,-0.631
5,COC(=O)[C@@]1(Cc2ccc(F)cc2)[C@H]2c3cc(C(=O)N(C)C)n(Cc4ccc(Cl)c(C(F)(F)F)c4)c3C[C@H]2CN1C(=O)c1ccccc1,-0.207
6,CC(C)(C)OC(=O)CC[C@]1(C(=O)N2CCOCC2)N=C(c2ccc(OCCCO)cc2)O[C@H]1c1ccccc1N=[N+]=[N-],0.232
7,C=C(C(=O)CC[C@@H](OC(=O)c1cccnc1)c1ccccc1OCCO)C(C)C,0.909
8,NCCCCCCNC(=O)[C@@H]1C[C@@H]2C(=O)NCC(=O)N2[C@@H]1c1ccc(O)cc1,0.544
9,CCCCCCc1nc(-c2cc(C)c(OC)c(C)c2)cc2c1[Si](C(C)C)(C(C)C)OC2,1.29
10,C=CCOC(=O)[C@@H]1[C@H]2C(=O)O[C@H](c3ccccc3)[C@H](c3ccccc3)N2[C@H](c2ccc(OCCOC(=O)[C@H]3C[C@H]4C(=O)N5CCC[C@H]5C(=O)N4[C@H]3c3ccc(O)cc3)cc2)[C@@]12C(=O)Nc1ccc(I)cc12,0.205
11,O=C(N1CCCCC1)[C@]1(Cc2ccccc2)N=C(c2ccc(OCCCO)cc2)O[C@@H]1c1ccccc1,1.16
12,CCOC(=O)[C@H]1C/C=C/C[C@H](C(=O)OCC)C(=O)O[C@H]2[C@@H](OC)O[C@H](CO)[C@@H](OC(=O)c3c(OC)cccc3OC)[C@@H]2OC1=O,0.125
13,C=C(CCCC)/C(=C/C[C@H](OC(=O)c1ccncc1)c1ccccc1OCCO)c1cnc2ccccc2c1,0.091
14,CCN(CC)c1ccc(N2CC=CC34O[C@@H]5C=CCCOC(=O)C5[C@H]3C(=O)N(CCCCCCO)[C@@H]4C2=O)cc1 (stereo not given in full),1.45
15,COC(=O)[C@@]1(Cc2ccc(OC)cc2)[C@H]2c3cc(C(=O)N4CCCC4)n(CCN4CNCC4=O)c3C[C@H]2CN1C(=O)c1ccccc1,0.0334
16,CCC(CC)C(O)C1C=CC2C(=O)NC(=O)C2N1Nc1ccccn1 (stereo not given),-0.883
17,O=C(CS)NCCCCCCNC(=O)[C@@H]1C[C@@H]2C(=O)NCC(=O)N2[C@@H]1c1cccc(OCCO)c1,-0.356

# From PubChem BioAssay
